Compound activity from PubChem BioAssay.
MARV entry inh: blocks Marburg virus binding or cell entry; Marburg virus pseudotype entry/binding inhibition, cell-based; Potency, µM (titrated, usually from 49.2 µM), for inactives: top-dose activity change, negative = inhibition, usual class: inhibitors; 18,000 compounds, 6.5% hits
Lassa entry: Lassa virus entry inhibition; Lassa virus pseudotyped entry inhibition, cell-based qHTS; Potency, µM (titrated, usually from 49.2 µM), for inactives: at the top dose activity change, negative = inhibition, usual class: inhibitors; 18,000 compounds, 4.1% hits
Starred values were filed as active, the others as inactive; ? = inconclusive; · = no result given; ! = not active in a repeat; [ ] = another dose, or the depositor's remark. Most compounds without a hit are left out; they make up all but 8.6% or so of the library. Calls follow the shape of the full dose curve; tested in HEK293 cells. % is scaled to controls: 0 for no effect and ±100 for the full control effect; potency is read from the fitted curve at half-maximal effect.

SMILES | MARV entry inh | Lassa entry
COC(=O)C1=C(C)N(Cc2ccccc2)C(=S)NC1CCc1ccccc1 (stereo unspecified) | 38.5%[8.59 µM] | -3.0%[8.59 µM]
CC(C)[C@H]1c2ccc(F)cc2CC[C@@]1(CCN(C)CCCc1nc2ccccc2[nH]1)OC(=O)C1CC1 | 8.91µM* | ?
COc1ccc(C(=O)NCc2ccc(OCCN(C)C)cc2)cc1OC | -16.9% | -12.5%
COC(=O)C1=C(C)N(Cc2ccccc2)C(=NCC(C)C)NC1c1cccc(C(F)(F)F)c1 (stereo unspecified) | 9.1%[8.59 µM] | ·
O=S1(=O)N[C@@H](Cc2ccccc2)COc2c(Cl)cccc21 | 3.8% | 7.7%
COc1ccc2[nH]cc(CCNc3ncncc3-c3ccccc3CN(C)C)c2c1 | ? | -14.4%
S=c1nc[nH]c2nc[nH]c12 | 12.6µM* | 14.1µM*
O=C(O)c1ccccc1Nc1cccc(OCc2ccc3ccccc3n2)c1 | ? | 15.8µM*
CN(C)c1ccc(C(=C2C=CC(=[N+](C)C)C=C2)c2ccccc2)cc1 | 1.41µM*! | 2.24µM*
C[C@@]12CC[C@@H]3c4ccc(O)cc4C[C@H](CCCCCCCCCS(=O)CCCC(F)(F)C(F)(F)F)[C@H]3[C@@H]1CC[C@@H]2O (stereo partly specified) | 10.6% | ?
COc1c(C)c2c(c(O)c1C/C=C(\C)CCC(=O)OCCN1CCOCC1)C(=O)OC2 | 1.12µM* | 1.12µM*
C[C@@H]1C[C@H]2CC(=O)N3[C@H](CC(=O)N2[C@H]1c1ccccc1)C[C@@H](C)[C@@H]3c1ccccc1 | 15.2%[8.59 µM] | 6.1%[8.59 µM]
CCOC(=O)CN1C(=O)N(CC)C(C)=C(C(=O)OC)C1c1ccccc1 (stereo unspecified) | ? | -25.0%[8.59 µM]
CCN(CC)CCNC(=O)c1cnn(-c2nccc(-c3cc4ccccc4o3)n2)c1C | 12.6µM* | ?
COC/C=C/C1=CC2=CC(=O)C(C)(OC(=O)c3cnc4ccccc4n3)C(=O)C2=CO1 (stereo unspecified) | 14.5% | 5.62µM*
COc1ccc(-c2coc3ncnc(N)c23)cc1 | -38.4% | -18.2%
CCCC=Cc1ccc(CN2C(CC(C)C)C(=O)N(Cc3cn(CCC4OCCO4)nn3)CCS2(=O)=O)cc1 (stereo unspecified) | ? | 3.2%
CC(CCN1CCCc2nc(C)c(C)cc21)=NO[C@@H](C)CN1CCCCc2nc(C)c(C)cc21 | -28.4%[8.59 µM] | 4.0%[8.59 µM]
CN(C)c1ccc(C(=C2C=CC(=[N+](C)C)C=C2)c2ccc(N(C)C)cc2)cc1 | 1.41µM* | 1.78µM*
Cc1cc(C(=O)NCc2nnc3n2CCN(Cc2ccc4c(c2)Cc2ccccc2-4)CC3)c(C)o1 | 7.6% | -16.2%
CCCNC(=O)[C@H]1O[C@@H]1C(=O)N[C@H](C(=O)N1CCC[C@H]1C(=O)OC)[C@@H](C)CC | 2.51µM* | 10µM*
CC(=O)OCC(=O)[C@@]1(O)CC[C@H]2[C@@H]3CCC4=CC(=O)CC[C@]4(C)C3=CC[C@@]21C | 1.8% | -10.3%
COP(=O)(OC)[C@@H](O)C(Cl)(Cl)Cl | 9.8%[17.8 µM] | 3.98µM*
CN=C1C=CC(=C(c2ccc(N(C)C)cc2)c2ccc(N(C)C)cc2)C=C1 | 2.82µM* | 3.55µM*
O=C(Nc1ccc(Cl)c(Cl)c1)C1CC1 | 5.6% | -9.1%
SMILES | MARV entry inh | Lassa entry
COC(=O)C(C(=O)OC)[C@@H]1O[C@@]23COCC[C@]2(C)[C@@H]3c2ccccc21 | 17.1%[8.59 µM] | -9.4%[8.59 µM]
COC(=O)C1=C(C(=O)OC)[C@@H]2N(C)c3ccccc3[C@@]23C[C@@H](C(=O)OC)N(C(=O)NC2CCCC2)C3=N1 | ? | 14.2%[8.59 µM]
CN(C)c1ccc(/C=C2/C(=O)Nc3ccccc32)cc1 | 8.91µM* | ?
CCc1ccc(OCc2ccccc2C(=O)Nc2ccc3nc(C)cc(N)c3c2)cc1 | 3.98µM* | 7.08µM*
OC[C@@H]1O[C@H](OC2[C@@H](O)[C@@H](O)C(O)O[C@@H]2CO)[C@H](O)[C@@H](O)[C@@H]1OC1O[C@H](CO)[C@@H](O)[C@H](O)[C@@H]1O (stereo partly specified) | 7.9% | 5.1%
CCCC[C@]12Cc3ccccc3[C@H](O1)c1c(cc(-c3ccccc3)oc1=O)O2 | ? | -20.2%[8.59 µM]
CC1CCN(CCCC(=O)c2ccc(F)cc2)CC1 | -18.9% | -2.6%
